Read-out in assay [1]: Macrophage colony-stimulating factor (MCSF), CSF1 (gene 1435)
Kind of assay: BSK_hDFCGF_MCSF: BioMAP Diversity Plus: hDFCGF Assay for Macrophage colony-stimulating factor (MCSF) Biomarker Activity (AID 2283060). The note with it: primary human foreskin fibroblasts; actives raise or lower the signal. A digest of the protocol:
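ELISA read-out of M-CSF in human dermal foreskin fibroblast cultures, 24 h after chemical dosing; gain or loss of signal fitted bidirectionally relative to DMSO baseline.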

Assay [2] can be described thus: BSK_hDFCGF_SRB: Viability Assessment in the BioMAP Diversity Plus: hDFCGF Assay (AID 2283061).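 Further: cells exposed to compound for 24 h before the read.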 The following applies: primary human foreskin fibroblasts. An outline of the steps:
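Primary human foreskin fibroblasts; 24 h post-dose; fixed 10% TCA, stained 0.1% SRB, A560 read; total protein as overt cytotoxicity measure; curves fit bidirectionally vs DMSO control.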

Read-out in assay [3]: TIMP metallopeptidase inhibitor 1 (TIMP1), TIMP1 (gene 7076)
Kind of assay: BSK_hDFCGF_TIMP1: BioMAP Diversity Plus: hDFCGF Assay for TIMP metallopeptidase inhibitor 1 (TIMP1) Biomarker Activity (AID 2283062). The following applies: primary human foreskin fibroblasts; actives raise or lower the signal. A digest of the protocol:
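ELISA readout of TIMP-1 from human dermal foreskin fibroblast cultures 24 h post-dosing. Curves were fitted in both directions against DMSO baseline, with SRB total-protein staining in parallel cultures as a cytotoxicity check.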

Read-out in assay [4]: Monokine induced gamma interferon (MIG), CXCL9 (gene 4283)
Kind of assay: BSK_hDFCGF_MIG: BioMAP Diversity Plus: hDFCGF Assay for Monokine induced gamma interferon (MIG) Biomarker Activity (AID 2283063). The following applies: primary human foreskin fibroblasts; actives raise or lower the signal. A digest of the protocol: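 Fibroblasts (human foreskin, primary) dosed, 24 h, MIG by ELISA; fit bidirectional vs DMSO.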

Read-out in assay [5]: Matrix Metallopeptidase 1 (MMP1), MMP1 (gene 4312)
Kind of assay: BSK_hDFCGF_MMP1: BioMAP Diversity Plus: hDFCGF Assay for Matrix Metallopeptidase 1 (MMP1) Biomarker Activity (AID 2283064). The note with it: primary human foreskin fibroblasts; actives raise or lower the signal. An outline of the steps: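 MMP1 levels quantified by ELISA 24 h after dosing human dermal fibroblast cultures, with parallel SRB total-protein staining for overt cytotoxicity. Data fitted in both directions against DMSO baseline.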

Read-out in assay [6]: Vascular cell adhesion molecule 1 (VCAM1), VCAM1 (gene 7412)
Kind of assay: BSK_hDFCGF_VCAM1: BioMAP Diversity Plus: hDFCGF Assay for Vascular cell adhesion molecule 1 (VCAM1) Biomarker Activity (AID 2283065).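 On AC50: VCAM-1 protein level quantified by ELISA after 24 h chemical exposure.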 The note with it: primary human foreskin fibroblasts; actives raise or lower the signal. An outline of the steps: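 ELISA read-out of VCAM-1 on human skin fibroblasts, 24 h post-dose; gain or loss of signal fitted bidirectionally against DMSO baseline.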

Read-out in assay [7]: Plasminogen activator inhibitor-1 (PAI1), SERPINE1 (gene 5054)
The assay can be described thus: BSK_hDFCGF_PAI1: BioMAP Diversity Plus: hDFCGF Assay for Plasminogen activator inhibitor-1 (PAI1) Biomarker Activity (AID 2283066). The following applies: primary human foreskin fibroblasts; actives raise or lower the signal. A digest of the protocol:
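PAI-1 levels in human dermal foreskin fibroblasts were quantified by ELISA 24 h after dosing, with gain or loss analysed against DMSO. Overt cytotoxicity was checked by sulforhodamine B total-protein staining in parallel cultures.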

Read-out in assay [8]: Intercellular Adhesion Molecule 1 (ICAM1), ICAM1 (gene 3383)
Kind of assay: BSK_KF3CT_ICAM1: BioMAP Diversity Plus: KF3CT Assay for Intercellular Adhesion Molecule 1 (ICAM1) Biomarker Activity (AID 2283067). The note with it: primary human keratinocytes with fibroblasts; actives raise or lower the signal. A digest of the protocol:
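ELISA readout of ICAM-1; KF3CT human skin co-culture (keratinocytes + foreskin fibroblasts), 24 h post-dose; gain/loss fit vs DMSO baseline.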

Read-out in assay [9]: Interferon-gamma inducible Protein 10 (IP10), CXCL10 (gene 3627)
Kind of assay: BSK_KF3CT_IP10: BioMAP Diversity Plus: KF3CT Assay for Interferon-gamma inducible Protein 10 (IP10) Biomarker Activity (AID 2283068). The note with it: primary human keratinocytes with fibroblasts; actives raise or lower the signal. A digest of the protocol:
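In a primary skin co-culture of keratinocytes and fibroblasts, IP-10 is quantified by ELISA at 24 h after dosing. SRB staining of parallel wells monitors overt toxicity. Curves are fitted both directions against DMSO.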

The nature of assay [10]: BSK_KF3CT_SRB: Viability Assessment in the BioMAP Diversity Plus: KF3CT Assay (AID 2283069).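 Further: read 24 h after compound addition.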 The following applies: primary human keratinocytes with fibroblasts. A digest of the protocol: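 Cytotoxicity was gauged by SRB staining (0.1% SRB, 10% TCA fixation, 560 nm) of parallel cultures at 24 h. The cells were primary human skin keratinocytes co-cultured with fibroblasts, and activity was fitted in both directions against DMSO.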

The source of these data is PubChem BioAssay (EPA / NIEHS).

Several values for one entry are separate records, joined by “and”; a condition that tells them apart may be missing. Identical values can stand only once. Activity calls are given as the source filed them. How the source made its calls: active means hit-call score of the fitted dose curve at least 0.9, where 1 is the maximum; inactive means score below 0.9.

Take `CC(CCC(=O)O)(c1ccc(O)cc1)c1ccc(O)cc1`: the result in assay [1], in assay [2], in assay [3], in assay [4], in assay [5] and in assay [6] was inactive. Further, the outcome in [7], in [8], in [9] and in [10] was inactive.

As to `COC(OC)(C(=O)c1ccccc1)c1ccccc1`, the outcome in assay [1], in [2], in [3], in assay [4], in [5] and in assay [6] was inactive. Further, the result in [7], in assay [8], in [9] and in assay [10] was inactive.

For `Cc1c(O)cccc1O`, the outcome in assay [1], in [2], in assay [3], in assay [4], in assay [5] and in assay [6] was inactive. For the same molecule, the outcome in assay [7], in assay [8], in [9] and in [10] was inactive.

On to `Nc1nc(N)nc(-c2ccccc2)n1`, for which the outcome in assay [1], in assay [2], in [3], in assay [4], in assay [5] and in assay [6] was inactive. Moreover, the result in assay [7], in [8], in [9] and in [10] was inactive.

With `CCNc1nc(NC(C)(C)C)nc(OC)n1`, the outcome in assay [1], in [2], in assay [3], in assay [4], in [5] and in [6] was inactive. Besides, the result in assay [7], in assay [8], in [9] and in assay [10] was inactive.

As to `CCc1cccc(C)c1N(C(=O)CS(=O)(=O)O)C(C)COC` (stereo not given), the outcome in assay [1], in assay [2], in [3], in assay [4], in assay [5] and in [6] was inactive. Besides, the outcome in assay [7], in [8], in assay [9] and in assay [10] was inactive.

For the molecule `c1ccc2c(c1)[nH]c1ccccc12`, the outcome in [1], in [2], in assay [3], in [4], in assay [5] and in assay [6] was inactive. For the same molecule, the outcome in assay [7], in assay [8], in [9] and in assay [10] was inactive.

In general, AC50 refers to the concentration at which the activity in the assay is half-maximal. For the molecule `Oc1c(Cl)cc(Cl)c(Cl)c1Cl`, the result in assay [1], in assay [4], in [5] and in [10] was inactive. For the same molecule, the half-maximal activity concentration (AC50) is 28.7 µM (active) in assay [2]; 32.1 µM (active) in [3]; 23.3 µM (active) in assay [6]; 24.6 µM (active) in [7]; 20 µM (active) in assay [8]; 20 µM (active) in [9].

With `C=CCCCCCCCCC=O`, the outcome in assay [1], in [2], in [3], in assay [4], in assay [5] and in [6] was inactive. The result in [7], in [8], in assay [9] and in assay [10] was inactive.

For the molecule `CC(C)C(=O)OCCc1ccccc1`, the outcome in [1], in assay [2], in assay [3], in assay [4], in assay [5] and in assay [6] was inactive. The result in [7], in assay [8], in assay [9] and in [10] was inactive.

`CCOC(=O)/C=C\C(=O)OCC`: the outcome in assay [1], in assay [2], in [3], in assay [4], in assay [5] and in assay [6] was inactive. Besides, the outcome in assay [7], in [8], in assay [9] and in assay [10] was inactive.

For the molecule `Oc1ccccc1Cc1ccccc1O`, the outcome in assay [1], in assay [3], in [4], in [5], in assay [6] and in [7] was inactive. The outcome in [8], in assay [9] and in assay [10] was inactive. The AC50 in [2] was 1.22 µM (active) and 191 nM (active).

Turning to `Cc1ccc([N+](=O)[O-])cc1N`, the result in [1], in assay [2], in assay [3], in assay [4], in assay [5] and in [6] was inactive. Also, the outcome in assay [7], in [8], in assay [9] and in [10] was inactive.

For the molecule `CC1=CC=C(C(C)C)CC1`, the result in assay [1], in assay [2], in [3], in [4], in assay [5] and in assay [6] was inactive. The result in assay [7], in [8], in assay [9] and in assay [10] was inactive.

As to `Fc1ccc(Br)cc1`, the result in [1], in assay [2], in [3], in assay [4], in assay [5] and in [6] was inactive. Moreover, the result in assay [7], in assay [8], in assay [9] and in assay [10] was inactive.
